rCAG RNA binder = binds r(CAG) RNA repeats. r(CAG) RNA repeat, TO-PRO-1 dye displacement fluorescence. inhibition, % at 3 µM. hit rate 1.3% among 370,000. AID 651821;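 active means inhibition above the plate cutoff, the mean of all test compounds on that plate plus 3 SD, cut at about 35% in these data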;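 further: 0% = DMSO alone and 100% = 100 µM mitoxantrone as full dye displacement; higher means more dye released from RNA so lower well fluorescence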
MBD2 inh = MBD2-methylated oligo binding inhibition; Q9UBB5; TR-FRET, MBD2 binding to methylated oligonucleotide; inhibition, % at 4.4 µM; hit rate 0.31% among 370,000; AID 686964; in the data active means inhibition above about 13%
LEDGF integ inh = blocks HIV-1 LEDGF/p75-dependent DNA integration; TR-FRET IN-LEDGF/p75 DNA integration, Eu/Cy5; inhibition, % at 3.7 µM; hit rate 0.64% among 370,000; AID 743269;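 active means inhibition above the screen-wide mean plus 3 SD, cut at about 13% in these data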;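 further: signal is the Cy5 over europium emission ratio at 671 and 618 nm; 0% = plate median of compound wells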
PG9 binder = binds the HIV-1 gp120 antibody PG9. hit rate 0.43% among 360,000. TR-FRET gp120-PG9 antibody binding. AID 624416. inhibition, % at 6.7 µM; in the data active means inhibition above about 8.5%
DNMT1 inh = blocks human DNA methyltransferase DNMT1. hit rate 0.83% among 360,000. DNMT1 molecular beacon, Hinp1I cleavage, fluorescence. AID 588458. inhibition (reported as % activation of signal), % at 10 µM; in the data active means inhibition above about 50%
UHRF1 MBD2 ctr = UHRF1 methyl-DNA binding inhibition | UHRF1 binding to methylated oligo, TR-FRET | AID 687016 | inhibition, % at 4.4 µM | hit rate 0.75% among 370,000 | Q96T88; in the data active means inhibition above about 21%;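 further: UHRF1 SRA domain binding a hemimethylated CpG hairpin DNA probe; 0% = median of test compound wells and 100% = reference inhibitor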
Beacon interf DR = shows spectral interference in the DNMT1 beacon assay; shares compounds with DNMT1 inh; molecular beacon fluorescence, spectral interference counter-screen; IC50, µM; 200 tested, under 10 active; AID 602382; call rule not given here
DNMT1 inh conf = confirmation of human DNMT1 inhibitors. AID 602385. DNMT1 molecular beacon HinP1I cleavage, fluorescence. shares compounds with DNMT1 inh. hit rate 8% among 2,300. inhibition, % at 10 µM;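 active means average inhibition of at least 30% in the single-concentration confirmation test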
DNMT1 interf = beacon fluorescence artifact counter-screen; shares compounds with DNMT1 inh; DNMT1 molecular beacon spectral interference counterscreen, fluorescence 485/520; activation (fluorescence interference), % at 10 µM; hit rate 1% among 2,300;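 active means activation of at least 30% at 10 µM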;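 further: DNMT1 catalytic domain with a HinP1I cleavage step and a FAM/dabcyl DNA beacon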
The depositor's hits bear a star; x = not tested or not shown. This is a sample that favours compounds with a hit; in the whole collection about 3.5% have one here.

SMILES	rCAG RNA binder	MBD2 inh	LEDGF integ inh	PG9 binder	DNMT1 inh	UHRF1 MBD2 ctr	DNMT1 inh conf	DNMT1 interf	others
Cc1[nH]c2ccc(C(=O)O)cc2c1C	-2	5	-3	-3	4	2	x	x
CCCCN(C)CCn1c(=S)[nH]c2ncccc2c1=O	6	0	-3	1	94*	3	0	-1
Cc1noc(C)c1CSCC(=O)Oc1ccc(N(C)S(=O)(=O)c2ccc(Cl)cc2)cc1	2	5	-1	-1	0	-2	x	x
O=C(OCCc1cc2ccccc2c(=O)o1)c1ccc2c(c1)OCO2	-2	-3	0	0	71*	-3	1	1
O=C(OCc1cc(=O)n2c(n1)sc1ccccc12)c1ccc(O)cc1	22	2	3	-2	56*	-1	1	2
CCN(CC(=O)Nc1c(F)cccc1F)C(=O)CCc1nc2sc3c(c2c(=O)[nH]1)CCCC3	25	2	12	2	54*	9	5	2
CCC1NC(=O)c2cccnc2-n2c1nc1cc(F)ccc1c2=O (stereo not given)	-1	9	-4	-1	8	4	x	x
Cc1ccc2cc3cc(C(=O)NCc4ccc5c(c4)OCO5)oc3nc2c1	4	9	-2	2	54*	9	0	-8
Cc1ccc2oc(=O)c3cc(C(=O)NCCCN4CCCCCC4)sc3c2c1	17	4	-4	2	67*	-10	6	-2
CCOc1ccc(N=C2NC(=O)S/C2=C\c2ccc(Cl)cc2)cc1	0	2	-2	-2	84*	0	0	-6
O=C(NCC(=O)N(c1cccnc1)C(C(=O)NC1CCCC1)c1ccccc1F)c1ccco1 (stereo not given)	x	x	x	x	2	x	x	x
COc1ccc(CC(=O)NC(C)c2ccc(S(N)(=O)=O)cc2)cc1S(=O)(=O)N1CCOCC1 (stereo not given)	3	-5	0	-1	0	-4	x	x
Cc1cc(C)c2nc(-c3ccccn3)cc(C(=O)Nn3cnnc3)c2c1	18	0	4	0	-5	1	x	x
COc1ccc(-c2ccc3c(c2)O/C(=C\c2ccsc2)C3=O)cn1	5	5	0	-3	-9	13	x	x
COc1ccc(NC(=O)CSc2nc3c(cc2C#N)CN(C)CC3)cc1	7	-8	-1	-3	71*	-1	3	5
COc1ccc(NS(=O)(=O)c2ccc(-n3nnc4ccccc43)c([N+](=O)[O-])c2)cc1	19	9	-5	4	-1	4	x	x
CCOC(=O)[C@]12CCC=C1N(CCC1=CCCCC1)C(=O)[C@H](CC(=O)N1CCCCC1)C2	1	2	7	0	x	0	x	x
CCOc1ccc(-c2nnc(SCC(=O)Nc3ccc4c(c3)c3ccccc3n4CC)n2N)cc1	5	-4	3	8	59*	1	1	2
COCCSc1ccccc1C(=O)N1CCCC(C)C1 (stereo not given)	-5	-5	2	1	85*	3	0	3
NS(=O)(=O)c1ccc(CNC(=O)/C=C/c2ccco2)cc1	6	4	5	-1	90*	9	9	9
CCC(CC)CN1C(N(C)C)=NC[C@@H]1CC(C)C	0	1	2	0	8	-1	x	x
O=C(Nc1cccc(OC(F)(F)F)c1)c1ccc(-c2cccnc2)c2ccoc12	-1	0	-1	0	69*	1	8	2
CCOC(=O)c1c(NC(=O)COC(=O)Cn2c(C)nc3ccccc32)sc2c1CCCC2	1	-6	3	-3	65*	-4	5	1
CCN(CC(=O)NC1CCS(=O)(=O)C1)Cc1nc2c(Br)cc(Br)cc2c(=O)[nH]1 (stereo not given)	5	1	-3	1	2	-1	x	x
Cc1ccc(S(=O)(=O)N2CCCCC2)cc1NC(=O)CNC(C)c1ccc(Cl)c(Cl)c1 (stereo not given)	4	0	3	-1	-9	13	x	x
SMILES	rCAG RNA binder	MBD2 inh	LEDGF integ inh	PG9 binder	DNMT1 inh	UHRF1 MBD2 ctr	DNMT1 inh conf	DNMT1 interf	others
O=C(c1ccc(F)cc1)C1CCN(C(=O)c2ccc(F)cc2)CC1	3	-5	-4	1	-4	-1	x	x
Cc1ccc(CSc2nnc(SCC(=O)N/N=C/c3c[nH]c4ccccc34)s2)cc1	6	1	0	0	62*	-2	14	-2
CC1(C)OC2CC3C4CC=C5CC(O)CCC5(C)C4CCC3(C)C2(C(=O)CO)O1 (stereo not given)	-1	-7	3	-1	67*	4	2	4
Cn1c(SCC(=O)Nc2ccc(Cl)cc2)nnc1C1CC1	0	-4	3	3	2	-1	x	x
Cn1cc(CN2C[C@H]3CC[C@H]2C3)c(-c2ccccc2F)n1	3	0	2	-1	58*	6	4	3
CC1=CC(C)(C)NC(=O)N1c1ccc(C)cc1	-3	-7	5	-1	1	-2	x	x
Cn1c(=O)c2cc(NC(=O)NCCc3ccccc3)ccc2n1Cc1ccc(F)cc1	2	-9	2	-1	-7	1	x	x
O=C(Nc1nc2c(Br)cccc2s1)c1ccc2c(c1)OCCO2	x	-1	-4	x	x	0	x	x
c1ccc(-c2nc(-c3ccco3)n3ccccc23)cc1	24	-1	5	-6	57*	3	1	1
O=S1(=O)c2c(cccc2N2CCSCC2)Oc2ccccc2CN1Cc1cn(Cc2ccccc2C(F)(F)F)nn1	9	3	7	x	x	5	x	x
CCOc1ccc(C(=O)Nc2ccc(N3CCCC3)cc2)cc1	8	-6	0	-3	80*	-3	7	0
COc1ccc(-n2c(O)c(/C=N/Nc3nc(C)cc(C)n3)c3ccccc3c2=O)cc1OC	4	-4	4	-4	1	-3	x	x
COc1ccc(C(=O)Nc2ccc3ccccc3n2)cc1OC	0	1	-1	-2	1	-4	x	x
c1cnc2nc3c4ccccc4c4ccccc4c3nc2c1	10	-6	3	-2	52*	-6	-1	0

Compound activity deposited in PubChem by several laboratories.
